The text below walks through data of the supplement of paper PMC10811239.

Each structure is given as a SMILES string.

The test system of the assay is LEGO organoid PTN (PTEN-/-; TP53-/-; NF1-/-). Nature of the assay: bioluminescence (viable cell) signal fold change after vs before treatment, normalised to DMSO (ratio); higher = more tumour cell growth / less inhibition. The note with it: 10 µM; treatment time 6 days. On the procedure: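 Luc2-labelled iPSC-derived glioblastoma-like organoids (LEGOs, genotypes PT = PTEN-/-;TP53-/-, PTCC = plus CDKN2A/B-/-, PTN = plus NF1-/-) were treated with 10 uM drug for 6 days (applied every other day) at 37 C. Bioluminescence imaging was done before treatment and 2 days after the last dose. BLI signals were normalised to the DMSO control on the same day and then to the pre-treatment signal (N=3).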
`NCC1(CC(=O)O)CCCCC1` [Gabapentin]: the bioluminescence was 0.585. Then `CC[C@@H](C(N)=O)N1CCCC1=O` [Levetiracetam], with 0.81; and `CCN(C)C(=O)Oc1cccc([C@H](C)N(C)C)c1.O=C(O)[C@H](O)[C@@H](O)C(=O)O` [Rivastigmine tartrate], with 1.33; and `CC(C)C[C@H]1C(=O)N2CCC[C@H]2[C@]2(O)O[C@](NC(=O)[C@@H]3C[C@@H]4c5cccc6[nH]cc(c56)C[C@H]4N(C)C3)(C(C)C)C(=O)N12.CC(C)[C@@]1(NC(=O)[C@@H]2C[C@@H]3c4cccc5[nH]cc(c45)C[C@H]3N(C)C2)O[C@@]2(O)[C@@H]3CCCN3C(=O)[C@H](Cc3ccccc3)N2C1=O.CC(C)[C@H]1C(=O)N2CCC[C@H]2[C@]2(O)O[C@](NC(=O)[C@@H]3C[C@@H]4c5cccc6[nH]cc(c56)C[C@H]4N(C)C3)(C(C)C)C(=O)N12.CCC(C)[C@H]1C(=O)N2CCC[C@H]2[C@]2(O)O[C@](NC(=O)[C@@H]3C[C@@H]4c5cccc6[nH]cc(c56)C[C@H]4N(C)C3)(C(C)C)C(=O)N12.CS(=O)(=O)O` [Dihydroergotoxine mesylate], with 1.88. Next, `CCOC(=O)c1cncn1[C@H](C)c1ccccc1` [Etomidate]: 2.17. Next, `CCC1(c2ccc(N)cc2)CCC(=O)NC1=O` (configuration not stated) [Aminoglutethimide]: 1.07; `Cc1n[nH]cc1-c1cc2[nH]c([C@@H]3CC4CCN3CC4)nc(=O)c2s1` [Simurosertib]: 1.05; `CCN(C)C(=O)Oc1cccc([C@H](C)N(C)C)c1` [Rivastigmine]: 1.18. On to `COc1ccc(C(CN(C)C)C2(O)CCCCC2)cc1.Cl` (configuration not stated) [Venlafaxine hydrochloride], for which the bioluminescence is 1.33. `CC(C)c1cccc(C(C)C)c1O` [Propofol]: the bioluminescence was 1.2. Then `CN[C@@H]1C[C@H]2O[C@@](C)([C@@H]1OC)n1c3ccccc3c3c4c(c5c6ccccc6n2c5c31)C(=O)NC4` [Staurosporine], with 0; and `O=C(O)CCCc1ccc(N(CCCl)CCCl)cc1` [Chloroambucil], with 1.36. Next, `Cc1cccc([C@H](C)c2cnc[nH]2)c1C.Cl` [Dexmedetomidine HCl]: 0.581; `CN(C)C(=O)Oc1ccc[n+](C)c1.[Br-]` [Mestinon]: 0.642; `NCC(CC(=O)O)c1ccc(Cl)cc1` (configuration not stated) [Baclofen]: 1.95. Next, `Cl.Cn1c(CCCC(=O)O)nc2cc(N(CCCl)CCCl)ccc21` [Bendamustine hydrochloride]: 1.14; `COc1cc2c(cc1OC)[C@@H]1CC(=O)[C@@H](CC(C)C)CN1CC2.COc1cc2c(cc1OC)[C@H]1CC(=O)[C@H](CC(C)C)CN1CC2` [Tetrabenazine]: 0.557.
